Assay results as given in PubChem BioAssay (Tox21).
Where “and” joins values, the source holds several entries; their conditions need not be identical. Identical values can stand only once. Results filed as inconclusive are left out. A structure can be active in one record and inactive in another. Calls of active or inactive are those of the source. Unless noted, the call rests on the fitted dose curve; in most records, active means well fitted curve in the direction sought with a large enough effect in the repeat runs; inconclusive means weak or mixed curves; inactive means no such curve, though single readings can be large; an effect the other way counts as inactive or inconclusive.

Tests used:
[1] = qHTS assay for small molecules that induce genotoxicity in human embryonic kidney cells expressing luciferase-tagged ATAD5 (AID 651632); settings: HEK293T ATAD5-luciferase induction, 16 h; series mostly up to 83.3 µM; further: nearly all actives have a fitted effect of over 15% in size
Procedure, shortened: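 ATAD5-luc HEK293T, 2,000 cells/well; cpd or DMSO pin-transferred; 16 hr, 37C/5% CO2; Amplite 30 min RT; luminescence.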

[2] = qHTS assay for small molecule agonists of the p53 signaling pathway - cell viability (AID 651633; calls by dose curve;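 further: p53RE-bla HCT reporter cells with a stable beta-lactamase p53 reporter; nearly all actives have a fitted effect of over 30% in size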); settings: p53RE-bla HCT-116 viability, ATP luminescence, 16 h; series mostly up to 83.3 µM
Procedure, shortened: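 p53RE-bla cells, seeded at 4,000 per well and rested 5 h at 37 C/5% CO2, received compounds in DMSO for 16 h at 37 C. CellTiter-Glo was then added, and luminescence was read after 30 min at room temperature to gauge cytotoxicity.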

[3] = qHTS assay for small molecules that induce genotoxicity in human embryonic kidney cells expressing luciferase-tagged ATAD5 - cell viability (AID 651634; calls by dose curve; further: nearly all actives have a fitted effect of over 25% in size); settings: HEK293T ATAD5-luc cells viability, CellTiter-Fluor, 15.5 h; series mostly up to 83.3 µM
Procedure, shortened: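 Fluorescence from CellTiter-Fluor, reporting protease activity within live cells, served as the viability read-out. HEK293T cells carrying luciferase-tagged ATAD5 had been treated with compound for 15.5 hr at 37C.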

[4] = qHTS assay for small molecule disruptors of the mitochondrial membrane potential - cell viability (AID 720634; calls by dose curve; further: nearly all actives have a fitted effect of over 20% in size; further: potency means the concentration at half of the fitted maximal effect); settings: HepG2 viability, ATP luminescence (CellTiter-Glo), 1 h; series mostly up to 83.2 µM
Procedure, shortened: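 Cells: HepG2, 2,000/well, attached overnight. Compound 1 hr, 37 C/5% CO2. +m-MPI dye, +CellTiter-Glo 30 min RT. Readout: luminescence (ATP).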

[5] = qHTS assay to test for compound auto fluorescence at 590 nm (red) in HepG2 cells (AID 720674); settings: HepG2 autofluorescence, red 540/590 nm, 1 h; series mostly up to 46 µM
Procedure, shortened: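 Rose Bengal sodium served as the red fluorophore standard. HepG2 monolayers (overnight attachment, MEM with 10% FBS) were exposed to test compounds for 1 hr at 37 C and read at Ex 540/Em 590 nm.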

[6] = qHTS assay to test for compound auto fluorescence at 535 nm (green) in HepG2 cells (AID 720675); settings: green autofluorescence 485/535 nm, 1 h; series mostly up to 46 µM
[7] = qHTS assay to test for compound auto fluorescence at 460 nm (blue) in HEK293 cells (AID 720678); settings: blue autofluorescence 405/460 nm; series mostly up to 46 µM
Procedure, shortened: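 After cell attachment (4-5 hr, 37C), compounds were pinned onto HEK293 monolayers in 10% dialyzed FBS medium. The blue channel (405/460 nm) was read following overnight culture. Equivalency was calculated against triamterene.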

[8] = qHTS assay to test for compound auto fluorescence at 590 nm (red) in HEK293 cells (AID 720679); settings: red autofluorescence 540/590 nm; series mostly up to 46 µM
Procedure, shortened: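 Plates of HEK293 cells (10% dialyzed FBS) are treated with 23 nL compound or DMSO vehicle after a 4-5 hr attachment period, incubated overnight at 37C, and read for red fluorescence at 540/590nm.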

[9] = qHTS assay to test for compound auto fluorescence at 535 nm (green) in HEK293 cells (AID 720680); settings: green autofluorescence 485/535 nm; series mostly up to 46 µM
[10] = qHTS assay to test for compound auto fluorescence at 460 nm (blue) in HEK293 cell free culture (AID 720681); settings: cell-free medium, autofluorescence 405/460 nm (blue); series mostly up to 46 µM
Procedure, shortened: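 Test compounds were pinned into cell-free culture medium (DMEM with 10% FBS) and fluorescence was read directly at Ex/Em 405/460 nm. Signals were expressed as fluorescence equivalents of triamterene, with DMSO vehicle as control.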

[11] = qHTS assay to test for compound auto fluorescence at 535 nm (green) in HEK293 cell free culture (AID 720682); settings: cell-free medium, green autofluorescence 485/535 nm, stronger effect = higher value; series mostly up to 46 µM
Procedure, shortened: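 Intrinsic compound fluorescence is measured in culture medium containing 10% FBS, with excitation at 485 nm and detection at 535 nm, referenced to fluorescein.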

[12] = qHTS assay to test for compound auto fluorescence at 590 nm (red) in HEK293 cell free culture (AID 720683); settings: cell-free medium autofluorescence, Ex540/Em590 red; series mostly up to 46 µM
Procedure, shortened: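 Tox21 10K library compounds were pinned into cell-free DMEM with 10% FBS and fluorescence was read at excitation 540 nm. Activity is expressed as Rose Bengal sodium equivalency.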

[13] = qHTS assay to test for compound auto fluorescence at 590 nm (red) in HepG2 cell free culture (AID 720684); settings: cell-free medium autofluorescence, red 540/590 nm; series mostly up to 46 µM
Procedure, shortened: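 Measured in medium alone (MEM containing 10% FBS) following pintool addition of compound; emission at 590 nm with 540 nm excitation, referenced to Rose Bengal sodium.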

[14] = qHTS assay to test for compound auto fluorescence at 460 nm (blue) in HepG2 cell free culture (AID 720685); settings: Cell-free culture medium, blue autofluorescence 405/460 nm; series mostly up to 46 µM
Procedure, shortened: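 Compound (23 nL) or DMSO pinned into cell-free MEM with 10% FBS; blue fluorescence read at 405/460 nm excitation/emission, expressed as auto-fluorescence equivalency to triamterene.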

[15] = qHTS assay to test for compound auto fluorescence at 535 nm (green) in HepG2 cell free culture (AID 720686); settings: Cell-free medium, green autofluorescence 485/535 nm; series mostly up to 46 µM
[16] = qHTS assay to test for compound auto fluorescence at 460 nm (blue) in HepG2 cells (AID 720687); settings: autofluorescence 405/460 nm, 1 h; series mostly up to 46 µM
Procedure, shortened: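 Cells (2,000/well in MEM with 10% FBS) attached overnight at 37 C, then were exposed to compound or DMSO for 1 hr at 37 C, 5% CO2. Fluorescence read at Ex/Em 405/460 nm, expressed as triamterene-equivalent signal.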

[17] = target: Glucocorticoid receptor (Homo sapiens) (UniProt P04150); experiment: qHTS assay to identify small molecule agonists of the glucocorticoid receptor (GR) signaling pathway (AID 720691; active means well fitted activation curve with a large enough effect in the signal ratio in the repeat runs, not every such curve was filed as active; the % refers to the signal ratio); settings: GR-bla HeLa, beta-lactamase reporter ratio, 18 h; series mostly up to 62.4 µM
Procedure, shortened: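 Fluorescence intensity from LiveBLAzer B/G FRET substrate (2 h, room temperature) reports beta-lactamase expression driven by the glucocorticoid response element in GR-bla HeLa cells after 18 h compound exposure at 37 C.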

[18] = qHTS assay for small molecule disruptors of the mitochondrial membrane potential (AID 720635); settings: HepG2 mitochondrial membrane potential, Mito-MPS dye ratio; series mostly up to 83.2 µM; further: potency means the concentration at half of the fitted maximal effect
Procedure, shortened: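 HepG2 cells (2,000/well) attached overnight at 37C, then took compound for 1 hr at 37C, 5% CO2. Mito-MPS dye was added for 30 min; fluorescence was read at 490/535 nm (monomers) and 540/590 nm (aggregates).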

[19] = target: Glucocorticoid receptor (Homo sapiens) (UniProt P04150); experiment: qHTS assay to identify small molecule antagonists of the glucocorticoid receptor (GR) signaling pathway (AID 720692; active means well fitted inhibition curve with a large enough effect in the signal ratio in the repeat runs, not every such curve was filed as active; the % refers to the signal ratio; further: potency means the concentration at half of the fitted maximal effect); settings: GR-bla HeLa, beta-lactamase FRET ratio, dexamethasone-stimulated, 18 h; series mostly up to 58.5 µM
Procedure, shortened: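 HeLa GR-bla cells; cmpd + dex 5 nM final, 18 h 37 C; LiveBLAzer B/G FRET substrate 2 h RT; fluorescence intensity read. Antagonist mode, qHTS.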

Measured: Potency

Glucocorticoid receptor (Homo sapiens), sequence (P04150 whole entry, looked up): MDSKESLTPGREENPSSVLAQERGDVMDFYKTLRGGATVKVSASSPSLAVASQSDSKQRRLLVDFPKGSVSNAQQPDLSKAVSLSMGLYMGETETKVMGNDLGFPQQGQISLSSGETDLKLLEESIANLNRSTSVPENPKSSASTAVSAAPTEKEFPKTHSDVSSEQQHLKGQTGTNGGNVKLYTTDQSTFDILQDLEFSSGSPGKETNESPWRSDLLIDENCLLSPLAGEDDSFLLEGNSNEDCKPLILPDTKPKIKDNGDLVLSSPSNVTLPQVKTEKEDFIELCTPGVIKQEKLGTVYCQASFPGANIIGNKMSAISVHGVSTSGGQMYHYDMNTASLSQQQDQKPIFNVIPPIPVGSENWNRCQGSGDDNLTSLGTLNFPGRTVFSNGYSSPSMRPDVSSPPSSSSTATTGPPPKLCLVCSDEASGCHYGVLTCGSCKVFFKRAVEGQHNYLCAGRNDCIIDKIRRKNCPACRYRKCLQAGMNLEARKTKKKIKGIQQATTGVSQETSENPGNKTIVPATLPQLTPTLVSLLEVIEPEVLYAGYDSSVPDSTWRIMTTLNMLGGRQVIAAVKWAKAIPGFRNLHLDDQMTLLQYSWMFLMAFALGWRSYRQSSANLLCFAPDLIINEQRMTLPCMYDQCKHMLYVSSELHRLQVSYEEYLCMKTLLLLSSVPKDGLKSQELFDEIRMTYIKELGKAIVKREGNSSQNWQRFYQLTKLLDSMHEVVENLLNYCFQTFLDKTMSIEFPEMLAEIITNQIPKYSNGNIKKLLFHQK

CC/C=C\CC/C=C/C(OCC)OCC
not listed: [18] | [19]
inactive: all other assays above

CC(C)CNCC(C)C
not listed: [5] | [10] | [17] | [19]
inactive: all other assays above

CC(=O)OCC(CCn1cnc2cnc(N)nc21)COC(C)=O
not listed: [14]
inactive: all other assays above

COC(=O)C1=C(C)NC(C)=C(C(=O)OC)C1c1ccccc1[N+](=O)[O-]
active: [19] 10.7 µM and 27.6 µM
inactive and 61.2 µM (active): [18]
not listed: [3] | [14]
inactive: all other assays above

CCCCCCOC(=O)CCCCC(=O)OCCCCCC
not listed: [5] | [10] | [14] | [17] | [19]
inactive: all other assays above

CN(C)CCCN1c2ccccc2CCc2ccc(Cl)cc21
not listed: [1] | [18] | [19]
inactive: all other assays above

COc1nc(N)nc2c1ncn2[C@@H]1O[C@H](CO)[C@@H](O)[C@@H]1O
not listed: [2] | [18]
inactive: all other assays above

CC(C)(C)c1ccc(O)c(O)c1
active: [18] 15.9 µM and 13.7 µM | [19] 50.9 µM
not listed: [1] | [2]
inactive: all other assays above

CCOC(=O)CC(C)=O
not listed: [1] | [2] | [17] | [18] | [19]
inactive: all other assays above

O=C1CCCCCCCCCCCN1
not listed: [3] | [10]
inactive: all other assays above

COC(=O)CCSCCC(=O)OC
not listed: [2] | [10] | [19]
inactive: all other assays above

Brc1c(NC2=NCCN2)ccc2nccnc12
not listed: [1] | [14] | [18]
inactive: all other assays above

O=C1CCCN1C1CCCCC1
not listed: [2] | [18] | [19]
inactive: all other assays above

CC/C=C\CCOC(C)=O
not listed: [2] | [18]
inactive: all other assays above

COC(=O)CC(C)=O
not listed: [2]
inactive: all other assays above

O=C1OC(=O)C2CCCCC12 (stereo unspecified)
not listed: [3] | [5]
inactive: all other assays above

CCCCOCCOCCOCc1cc2c(cc1CCC)OCO2
active: [18] 55.1 µM
inactive and 17.4 µM (active): [4]
not listed: [1] | [2] | [17] | [19]
inactive: all other assays above

C=C(C)C(=O)OCCCCCCCC(C)C
not listed: [2] | [4] | [14] | [18] | [19]
inactive: all other assays above

O=C(O)COc1nn(Cc2ccccc2)c2ccccc12
not listed: [3] | [5]
inactive: all other assays above

CCCCCCCCCCCCCCCCC
not listed: [2]
inactive: all other assays above

Cc1nc2c([nH]1)c(=O)n(C)c(=O)n2Cc1ccco1
not listed: [2] | [5] | [19]
inactive: all other assays above

CC(C)(c1ccc(O)cc1)c1ccc(O)cc1
active: [18] 6.78 µM and 5.54 µM
not listed: [2] | [5] | [17] | [19]
inactive: all other assays above

C/C=C(\C)C#N
not listed: [2] | [3] | [17] | [18] | [19]
inactive: all other assays above

OC1CCCCC1c1ccccc1 (stereo unspecified)
not listed: [3] | [18]
inactive: all other assays above

COc1c(N2C[C@@H]3CCCN[C@@H]3C2)c(F)cc2c(=O)c(C(=O)O)cn(C3CC3)c12
not listed: [2] | [17] | [18] | [19]
inactive: all other assays above

CC(=O)OC/C=C(\C)CC/C=C(\C)CCC=C(C)C
not listed: [2] | [17] | [19]
inactive: all other assays above

CO[C@]12C[C@@H](COC(=O)c3cncc(Br)c3)CN(C)[C@@H]1Cc1cn(C)c3cccc2c13
not listed: [2] | [3]
inactive: all other assays above

NC(=O)Nc1ccccc1
not listed: [2] | [3] | [5] | [10] | [19]
inactive: all other assays above

OC[C@]1(O)OC[C@@H](O)[C@H](O)[C@@H]1O
not listed: [2] | [17] | [19]
inactive: all other assays above

CCOC(=O)Nc1ccc(NCc2ccc(F)cc2)nc1N
not listed: [3] | [7] | [10] | [14] | [16]
inactive: all other assays above

COC(=O)[C@@H](N)Cc1ccc(O)c(O)c1
not listed: [2] | [17] | [19]
inactive: all other assays above

CC(C)CCCC(C)N (stereo unspecified)
not listed: [2] | [10]
inactive: all other assays above

Cc1cccn2c(=O)c(-c3nnn[nH]3)cnc12
not listed: [2] | [3] | [5] | [18]
inactive: all other assays above

NCCc1cnc[nH]1
not listed: [1] | [2] | [17] | [18] | [19]
inactive: all other assays above

CO/N=C(/C(=O)N[C@@H]1C(=O)N2C(C(=O)OCOC(=O)C(C)(C)C)=C(C)CS[C@H]12)c1csc(N)n1
not listed: [3] | [5] | [17] | [18] | [19]
inactive: all other assays above

CC(C)OC(=O)c1ccccc1
not listed: [2] | [5] | [14] | [18]
inactive: all other assays above
